Data on 15 compounds can be found in PubChem BioAssay (NCATS).

Unmarked numbers belong to inactive results. Inconclusive results are not listed. Active and inactive are the calls of the source. Unless noted, calls follow the shape of the dose curve; as a rule, active = well fitted curve in the direction sought with a large enough effect; inconclusive = small, poorly fitted or top-dose-only effect, or another doubt; inactive = no such curve, though single readings can be large; an effect the other way counts as inactive or inconclusive.

For experiment [1], the system named is Zika virus NS2B-NS3 protease. The experiment can be described thus: Primary screen GU AMC qHTS for Zika virus inhibitors (AID 1347154).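 Also: 0% = no-inhibitor control and -100% = no-enzyme control; nearly all actives have a fitted effect of over 70% in size.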 Put shortly: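 Fluorogenic AMC-substrate cleavage by noncovalent NS2B-NS3 protease complex (25 nM, pH 8.0 Tris buffer with Tween 20) followed for 15 minutes at room temperature (~20% conversion). Percent inhibition from ex340/em450 signal change, fitted by 4-parameter Hill equation.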

Experiment [2] is described as follows: Counterscreen qHTS for small molecule stabilizers of the endoplasmic reticulum resident proteome: GLuc-NoTag assay (AID 1508627).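 Also: series mostly up to about 76 µM; 0% = thapsigargin alone and -100% = DMSO vehicle control.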 A digest of the protocol:
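Counterscreen line: SH-SY5Y-GLuc-NoTag cells, treated with compound 19 hr before a 4 hr, 100 nM thapsigargin calcium depletion. Secreted Gaussia luciferase in the medium was measured by luminescence after coelenterazine was added (0.07x final), with cells unlysed.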
Background: The purpose of a counterscreen is to sort out artefacts and off-target activity.

Experiment [3] is described as follows: Cell Viability qHTS for small molecule stabilizers of the endoplasmic reticulum resident proteome (AID 1508629).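 Also: potency is read from the fitted curve at half-maximal effect; compound exposure about 46 h in total before the viability read.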 The note with it: cell viability counter-screen, 100 nM thapsigargin for final 4 h.
Experiment [4] in a line: Primary qHTS for small molecule stabilizers of the endoplasmic reticulum resident proteome: Secreted ER Calcium Modulated Protein (SERCaMP) assay (AID 1508630). Also: % is scaled to controls: 0 for no effect and ±100 for the full control effect. A digest of the protocol: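 The SH-SY5Y reporter protocol was run at 3 concentrations up to 38.3 uM (primary) or 11 concentrations (follow-up): 16 h compound, 100 nM thapsigargin for 4 h, then extracellular luciferase luminescence.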
For orientation: Quantitative high-throughput screening tests each substance at several concentrations.

Experiment [5] has as its target Cytochrome P450 1A2 (Homo sapiens) (UniProt P05177). Put plainly: p450-cyp1a2 (AID 410; calls by dose curve;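 also: -100% = full effect of reference inhibitor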). Put shortly:
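Luminescent demethylation readout: Luciferin-ME (100uM, equal to Km) turned over by 20nM CYP1A2 for 60 min at room temperature after NADPH regeneration addition, following 10 min compound preincubation. Normalization used 57 uM furafylline as full inhibition.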

Experiment [6] concerns the target Glucocorticoid receptor (Homo sapiens) (UniProt P04150). The experiment can be described thus: GR-GFP Redistribution (AID 450;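 active = compounds whose dose series gives a full or clear partial fitted curve of increased nuclear translocation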; also: potency is read from the fitted curve at half-maximal effect). The note with it: U2OS GR-GFP nuclear translocation, laser cytometry, 2 h.
For experiment [7] the target is unchanged. The experiment can be described thus: GR-EFC Redistribution (AID 451; calls by dose curve; also: potency is read from the fitted curve at half-maximal effect). The note with it: CHO-K1 GR-EFC translocation, beta-gal luminescence, 2 h. Put shortly: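 Translocation of GR-ED fusion to nuclear EA restores b-gal, read by luminescence after 1 h room-temperature detection. Engineered CHO-K1 biosensor cells, 1,000/well, exposed 2 h at 37 C to titrations up to 46 uM final.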

Experiment [8] deals with Mitogen-activated protein kinase 10 (Mus musculus) (UniProt Q61831). Put plainly: JNK3 AlphaScreen Assay (AID 530; active = well fitted curve in either direction with a large enough effect, not every such curve was filed as active;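 also: kinase came from lysate of stimulated human HepG2 cells; signal reports phosphorylation of biotinylated GST-cJun 1-79 at Ser73 with 10 µM ATP; series mostly up to about 57 µM; % is scaled to controls: 0 for no effect and ±100 for the full control effect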). A digest of the protocol:
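qHTS titrations with 15 min compound pre-incubation before adding ATP (10 uM final). Read-out: AlphaScreen of Ser73-phosphorylated biotin-GST-cJun using HepG2 lysate JNK3 activated by IL-1β and TNFα.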
For orientation: Bead proximity is the source of the signal in Alpha formats.

Experiment [9] addresses 3',5'-cyclic-AMP phosphodiesterase 4B (Homo sapiens) (UniProt Q07343). Put plainly: qHTS Assay for Inhibitors of PDE-IV (AID 607; active = well fitted activation curve with a large enough effect in the main read-out, with a control signal flat, not every such curve was filed as active; also: % of control where 0% means no effect). A digest of the protocol:
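The readout is membrane depolarisation from a cAMP-sensing CNG channel, detected with a potential dye at ex 535/em 590. Cells were HEK293-derived (endogenous PDE-IV) at 1000 cells/well, titrated up to 22.9 uM final.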

Experiment [10] concerns the target Ubiquitin carboxyl-terminal hydrolase 1 (Homo sapiens) (UniProt O94782). The experiment can be described thus: Inhibitors of USP1/UAF1: Pilot qHTS (AID 504865).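 Also: rhodamine fluorescence freed from ubiquitin-rhodamine substrate followed over time; top concentration of the series differs between compounds; % is scaled to controls: 0 for no effect and ±100 for the full control effect; nearly all actives have a fitted effect of over 35% in size.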 Put shortly: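 Kinetic fluorescence assay: 1nM USP1/UAF1, 15 min compound preincubation, then 150nM Ub-Rho; 480/540 nm.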
Experiment [11] concerns the target DNA dC->dU-editing enzyme APOBEC-3G (Homo sapiens) (UniProt Q9HC16). Put plainly: qHTS for inhibitors of Vif-A3G interactions: Validation (AID 588379). Also: 0% is about no effect. A digest of the protocol:
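Yellow fluorescence (Ex 488, Em 500-530) of Vif-coexpressing HeLa A3G-eYFP cells, scanned by Acumen cytometer, reports blocked A3G degradation. Cells plated at 700/well overnight at 37 deg C before compound addition, then a further overnight compound incubation at 37 deg C.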

The nature of experiment [12]: Confirmatory qHTS for small molecule stabilizers of the endoplasmic reticulum resident proteome: Secreted ER Calcium Modulated Protein (SERCaMP) assay (AID 1508628). Also: series mostly up to about 76 µM; % is scaled to controls: 0 for no effect and ±100 for the full control effect; nearly all actives have a fitted effect of over 40% in size. A digest of the protocol:
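Reporter secretion upon ER calcium depletion (100 nM thapsigargin, 4 h, 37C) is measured as medium luminescence with coelenterazine, after 16 h compound pretreatment of SH-SY5Y-GLuc-SERCaMP cells; primary at three concentrations up to 38.3 uM, follow-up at 11 (up to 76.6 uM).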

Sequence of Glucocorticoid receptor (Homo sapiens) (P04150 whole entry, looked up, the tested form may be a part): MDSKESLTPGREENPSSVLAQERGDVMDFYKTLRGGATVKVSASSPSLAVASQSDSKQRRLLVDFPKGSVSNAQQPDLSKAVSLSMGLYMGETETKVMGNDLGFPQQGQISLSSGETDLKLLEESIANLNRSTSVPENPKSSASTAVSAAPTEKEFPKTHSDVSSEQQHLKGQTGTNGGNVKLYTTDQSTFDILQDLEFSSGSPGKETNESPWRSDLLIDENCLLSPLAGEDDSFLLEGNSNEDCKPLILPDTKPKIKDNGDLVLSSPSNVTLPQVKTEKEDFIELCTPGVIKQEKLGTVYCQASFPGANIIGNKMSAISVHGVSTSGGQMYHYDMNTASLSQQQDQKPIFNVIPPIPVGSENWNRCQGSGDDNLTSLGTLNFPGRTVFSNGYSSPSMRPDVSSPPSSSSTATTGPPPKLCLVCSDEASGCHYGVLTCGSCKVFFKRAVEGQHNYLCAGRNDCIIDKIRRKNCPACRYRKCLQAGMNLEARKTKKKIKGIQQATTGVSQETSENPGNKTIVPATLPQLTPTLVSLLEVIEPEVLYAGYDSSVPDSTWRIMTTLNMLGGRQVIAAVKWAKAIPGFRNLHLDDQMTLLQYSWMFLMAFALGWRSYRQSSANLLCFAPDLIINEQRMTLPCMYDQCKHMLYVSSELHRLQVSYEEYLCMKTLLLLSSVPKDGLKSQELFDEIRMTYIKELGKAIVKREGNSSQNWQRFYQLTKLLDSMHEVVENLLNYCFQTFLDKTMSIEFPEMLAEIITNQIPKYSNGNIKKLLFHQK
Sequence of DNA dC->dU-editing enzyme APOBEC-3G (Homo sapiens) (Q9HC16 whole entry, looked up): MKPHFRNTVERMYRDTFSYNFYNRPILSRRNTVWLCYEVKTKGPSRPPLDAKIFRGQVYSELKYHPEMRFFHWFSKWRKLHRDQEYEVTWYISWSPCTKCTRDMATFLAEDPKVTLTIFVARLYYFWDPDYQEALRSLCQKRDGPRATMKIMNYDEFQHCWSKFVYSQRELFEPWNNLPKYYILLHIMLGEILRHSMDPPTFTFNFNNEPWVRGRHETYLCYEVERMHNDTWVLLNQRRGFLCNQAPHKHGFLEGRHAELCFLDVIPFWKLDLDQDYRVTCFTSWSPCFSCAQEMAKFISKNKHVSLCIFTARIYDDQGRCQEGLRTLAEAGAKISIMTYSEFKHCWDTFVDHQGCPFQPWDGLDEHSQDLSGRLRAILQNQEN
Sequence of Ubiquitin carboxyl-terminal hydrolase 1 (Homo sapiens) (O94782 whole entry, looked up): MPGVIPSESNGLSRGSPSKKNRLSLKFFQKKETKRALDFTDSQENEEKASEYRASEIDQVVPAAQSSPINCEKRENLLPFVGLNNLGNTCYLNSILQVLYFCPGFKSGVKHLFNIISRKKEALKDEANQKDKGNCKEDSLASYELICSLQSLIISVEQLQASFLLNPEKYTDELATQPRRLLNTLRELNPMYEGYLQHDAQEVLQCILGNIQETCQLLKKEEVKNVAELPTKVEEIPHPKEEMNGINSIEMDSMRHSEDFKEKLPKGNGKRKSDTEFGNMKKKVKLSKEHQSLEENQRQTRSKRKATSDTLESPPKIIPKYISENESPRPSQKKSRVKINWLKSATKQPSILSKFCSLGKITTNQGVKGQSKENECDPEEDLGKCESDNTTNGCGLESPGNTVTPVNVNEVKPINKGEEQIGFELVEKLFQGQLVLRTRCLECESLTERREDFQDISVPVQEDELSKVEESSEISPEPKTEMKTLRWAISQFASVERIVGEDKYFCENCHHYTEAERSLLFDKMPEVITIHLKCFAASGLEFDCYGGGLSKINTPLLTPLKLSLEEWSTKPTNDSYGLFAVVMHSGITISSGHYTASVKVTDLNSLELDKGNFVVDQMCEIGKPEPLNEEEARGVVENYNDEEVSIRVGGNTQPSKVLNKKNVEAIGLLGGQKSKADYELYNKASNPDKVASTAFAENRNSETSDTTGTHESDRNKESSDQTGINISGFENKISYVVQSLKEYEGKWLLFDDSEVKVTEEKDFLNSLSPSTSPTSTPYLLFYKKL
Sequence of Cytochrome P450 1A2 (Homo sapiens) (P05177 whole entry, looked up): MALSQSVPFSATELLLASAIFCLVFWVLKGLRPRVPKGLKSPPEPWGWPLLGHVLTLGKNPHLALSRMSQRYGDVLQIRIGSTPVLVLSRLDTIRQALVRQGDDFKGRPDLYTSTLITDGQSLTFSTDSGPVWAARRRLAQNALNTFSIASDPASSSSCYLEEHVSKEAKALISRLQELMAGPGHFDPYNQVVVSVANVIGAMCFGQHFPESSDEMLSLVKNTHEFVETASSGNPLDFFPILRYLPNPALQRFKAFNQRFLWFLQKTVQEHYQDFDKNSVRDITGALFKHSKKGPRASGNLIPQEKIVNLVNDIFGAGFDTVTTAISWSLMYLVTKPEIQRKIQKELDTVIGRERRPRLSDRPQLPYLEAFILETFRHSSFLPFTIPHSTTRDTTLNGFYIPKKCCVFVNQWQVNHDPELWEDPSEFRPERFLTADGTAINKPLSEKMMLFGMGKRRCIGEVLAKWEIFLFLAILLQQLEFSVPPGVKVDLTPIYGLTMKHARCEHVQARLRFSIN
Sequence of 3',5'-cyclic-AMP phosphodiesterase 4B (Homo sapiens) (Q07343 whole entry, looked up): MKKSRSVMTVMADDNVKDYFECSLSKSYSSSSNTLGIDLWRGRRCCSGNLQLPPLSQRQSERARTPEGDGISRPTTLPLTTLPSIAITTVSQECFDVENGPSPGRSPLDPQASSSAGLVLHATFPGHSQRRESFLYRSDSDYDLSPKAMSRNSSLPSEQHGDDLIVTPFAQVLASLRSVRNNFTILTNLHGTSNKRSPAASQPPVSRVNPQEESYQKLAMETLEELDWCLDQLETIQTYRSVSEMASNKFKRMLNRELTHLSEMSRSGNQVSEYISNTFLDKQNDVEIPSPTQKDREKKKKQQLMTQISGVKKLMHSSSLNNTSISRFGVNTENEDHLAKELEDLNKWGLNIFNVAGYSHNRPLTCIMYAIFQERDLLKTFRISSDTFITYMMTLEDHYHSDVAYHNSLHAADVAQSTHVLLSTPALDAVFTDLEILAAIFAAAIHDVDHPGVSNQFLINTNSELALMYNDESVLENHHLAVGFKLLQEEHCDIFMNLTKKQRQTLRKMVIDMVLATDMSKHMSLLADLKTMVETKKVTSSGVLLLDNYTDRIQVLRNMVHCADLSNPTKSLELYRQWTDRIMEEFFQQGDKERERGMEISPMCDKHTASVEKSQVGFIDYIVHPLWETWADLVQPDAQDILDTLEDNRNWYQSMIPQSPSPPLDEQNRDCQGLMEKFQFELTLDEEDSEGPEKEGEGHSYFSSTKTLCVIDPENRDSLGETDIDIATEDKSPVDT

For `CC(C)ON(C(C(=O)NO)C(C)C)S(=O)(=O)c1ccc(-c2ccccc2)cc1` (stereo not drawn), the Potency result in [1] and in experiment [2] was “inactive” in each case. Moreover, the Potency in experiment [3] is 12.6 µM (active).

Consider `CCCCC[C@H](O)/C=C/[C@@H]1[C@@H](CC(=O)CCCCC(=O)O)[C@@H](O)C[C@H]1O`, for which the values for the activity change, negative = inhibition in [1] and in experiment [4] were 7.57% [at 6.83 µM] and 35.8% [at 3.88 µM], respectively.

`CCC(N)(C(=O)O)c1ccc(C(=O)O)cc1` (stereo not drawn): the Potency entry in experiment [1] and in [4] was “inactive” each time.

`CC1(C)Oc2ccc(C#N)cc2[C@@H](OC2=CC(=O)CC2)[C@@H]1O`: the Potency entry in experiment [1] and in [4] was “inactive” in each case.

In the case of `Nc1ncnc2c1nc(Br)n2[C@@H]1O[C@H]2COP(=O)(O)O[C@@H]2[C@@H]1O`, the Potency entry in [1] and in experiment [4] was “inactive” throughout.

As to `COC(=O)[C@@H](c1ccccc1Cl)N1CCc2sccc2C1`, the Potency entry in experiment [1] and in experiment [4] was “inactive” each time.

`N#Cc1ccccc1OCC(O)CNCCNC(=O)Nc1ccccc1` (stereo not drawn): the Potency result in [1] and in experiment [4] was “inactive” throughout.

Take `CCCCC[C@H](O)/C=C/C=C\CCCCCCCC(=O)O`: the Potency entry in experiment [1] and in experiment [4] was “inactive” throughout.

`CC(N)CCCP(=O)(O)O` (stereo not drawn): the Potency entry in experiment [1] and in experiment [4] was “inactive” throughout.

On to `N#C/C(=C\c1cc(Cl)cc(Cl)c1)c1cccnc1`, for which the Potency entry in experiment [1] and in [4] was “inactive” in each case.

Take `CCCCCCCC(=O)OC[C@H](CO)OC(=O)CCCCCCC`: the activity change, negative = inhibition in [1] is 4.76% [at 6.83 µM]; in experiment [4], -8.21% [at 3.88 µM].

Regarding `COc1ccc(CCNC(=O)C(=O)c2c[nH]c3ccccc23)cc1`, the Potency result in experiment [1] and in [4] was “inactive” throughout.

For `NC1(C(=O)O)CCc2cc(P(=O)(O)O)ccc21` (stereo not drawn), the Potency result in experiment [1] and in [4] was “inactive” each time.

For `CCC(=O)NC1Cc2ccccc2C(c2ccccc2)C1` (stereo not drawn), the Potency result in experiment [1] and in [4] was “inactive” in each case.

With `N[C@@H](Cc1cc(CP(=O)(O)O)cc(-c2ccccc2Cl)c1)C(=O)O`, the Potency entry in [5], in experiment [8], in experiment [9], in [10], in [11] and in experiment [1] was “inactive” each time. For the same compound, in [12], the Potency result was “inactive”. For the same compound, the Potency in experiment [6] and in experiment [7] was greater than 46 µM each time.
